The record followed here is the supplement of paper PMC7411054.

Structures are written as SMILES. Counter-ions that a name gives are not always drawn.

The first assay deals with HepG2-TUBA1B-RELA. In words: phenotypically active (imaging signature differs from DMSO and reproducible) at any of 0.3-9 uM (binary (1 = active, 0 = inactive)); higher = active. The settings on record: treatment time: 24 h. In short, it runs like this:
(§1)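 Fifteen reporter lines derived from A549, HepG2 and WPMY1 cells by gene editing, carrying BFP for segmentation plus GFP and RFP/FusionRed markers, were exposed to 0.3, 1, 3 or 9 µM for 24 h in four wells each and imaged live. Live-cell features from each well were normalised to solvent control wells. A well set counted as deviating when ≥3 of 4 wells lay beyond the 95th percentile of control Euclidean distances, and as reproducible when the median replicate Pearson correlation exceeded the 95th percentile of non-replicates. Phenotypic activity was assigned only when both criteria were met.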
Take `CC(C)[N+](C)(CCC(C(N)=O)(c1ccccc1)c1ccccc1)C(C)C` [isopropamide-iodide]: the phenotypically active was 0 (inactive).

For the compound `CC(C)N(CCC(C(N)=O)(c1ccccc1)c1ccccn1)C(C)C` (stereo not drawn) [disopyramide], the phenotypically active was 0 (inactive).

For `O=C1C[C@@H]2OCC=C3C[N+]4([O-])CC[C@]56c7ccccc7N1[C@H]5[C@H]2[C@H]3C[C@@H]64` (stereo partly drawn) [Genostrychnine base], the phenotypically active is 0 (inactive).

As for `C[C@@H]1CN([C@H]2CC[C@](C#N)(c3ccc(F)cc3)CC2)CC[C@]1(C(=O)O)c1ccccc1` [levocabastine], the phenotypically active is 0 (inactive).

`Cc1ccc(C[N+](C)(C)C)o1` [5-Methylfurmethiodide]: the phenotypically active is 0 (inactive).

For `COc1cc2c3cc1Oc1cc(ccc1O)C[C@@H]1c4c(cc(OC)c(O)c4Oc4cccc(c4)C[C@@H]3N(C)CC2)CC[N+]1(C)C` [Tubocurarine chloride pentahydrate (+)], the phenotypically active was 0 (inactive).

Consider `CCCC(C)C1(CC)C(=O)N=C(S)NC1=O` (stereo not drawn) [thiopental], for which the phenotypically active is 0 (inactive).

On to `C=C1[C@H]2C[C@@]3([C@@H]1O)[C@@H](C[C@@H]2O)[C@]12[C@@H]4C[C@H]3[C@H]1N(CC)C[C@]4(C)CC[C@@H]2O` [Napelline], for which the phenotypically active was 0 (inactive).

With `CO[C@H](C)[C@](O)(C(=O)OCC1=CCN2CC[C@H](O)[C@@H]12)C(C)C` [Heliotrine], the phenotypically active is 0 (inactive).

Turning to `C/C=C1\C[C@@H](C)[C@](O)(CO)C(=O)OCC2=CCN3CC[C@@H](OC1=O)[C@@H]23` [Retrorsine], the phenotypically active is 0 (inactive).

Turning to `CN(C)NC(=O)CCC(=O)O` [Daminozide], the phenotypically active was 0 (inactive).

Consider `CN1[C@@H]2CC(=O)C[C@H]1[C@H](O)C2` [6-Hydroxytropinone], for which the phenotypically active is 0 (inactive).

Take `COc1ccc2c3c1O[C@H]1C(=O)CC[C@H]4[C@@H](C2)N(C)CC[C@]314` [hydrocodone]: the phenotypically active was 0 (inactive).

As to `CCN(C(C)=O)c1cccc(-c2ccnc3c(C#N)cnn23)c1` [zaleplon], the phenotypically active is 0 (inactive).

On to `C[N+]1([O-])[C@@H]2C[C@@H](OC(=O)[C@H](CO)c3ccccc3)C[C@H]1[C@@H]1O[C@@H]12` (stereo partly drawn) [Genoscopolamine HBr], for which the phenotypically active is 0 (inactive).

With `NCC1(CC(=O)O)CCCCC1` [gabapentin], the phenotypically active was 0 (inactive).

As for `CN1CCc2cc3c(cc2[C@H]1[C@@H]1OC(=O)c2c1ccc1c2OCO1)OCO3` [bicuculine], the phenotypically active is 0 (inactive).

For `c1cncc(C2CC3CCN2CC3)c1` (stereo not drawn) [RJR 2429 dihydrochloride], the phenotypically active was 0 (inactive).

With `CC1=CC(=O)C2=C(C)C[C@H](O)[C@@H]3[C@H](OC(=O)[C@H]3C)[C@@H]12` [Austricine hydrate], the phenotypically active is 0 (inactive).

`C=C(C)[C@H]1CN[C@H](C(=O)O)[C@H]1CC(=O)O` [Kainic acid]: the phenotypically active was 0 (inactive).

With `C[C@H]1CCC2(NC1)O[C@H]1C[C@H]3[C@@H]4CC[C@H]5C[C@@H](O[C@@H]6O[C@H](CO)[C@H](O[C@@H]7O[C@H](CO)[C@@H](O)[C@H](O[C@@H]8OC[C@@H](O)[C@H](O)[C@H]8O)[C@H]7O[C@@H]7O[C@H](CO)[C@@H](O)[C@H](O)[C@H]7O)[C@H](O)[C@H]6O)CC[C@]5(C)[C@H]4CC[C@]3(C)[C@H]1[C@@H]2C` (stereo partly drawn) [Tomatine], the phenotypically active is 0 (inactive).

Take `CN1[C@@H]2C[C@@H](OC(=O)[C@H](CO)c3ccccc3)C[C@H]1[C@@H]1O[C@@H]12` [Scopolamine hydrobromide]: the phenotypically active was 0 (inactive).

Another assay deals with WPMY1-ACTB-RAB5A. The description is as above. The settings on record: treatment time: 24 h. In short, it runs like this:
as §1
As for `N[C@@H]1C[C@H]1c1ccccc1` [Tranylcypromine hydrochloride], the phenotypically active is 0 (inactive).

For the compound `C/C=C1\CN2CC[C@]34c5cc(OC)ccc5N5C(=O)C(O)OC[C@@H]([C@H]53)[C@H]1C[C@H]24` (stereo partly drawn) [10-Methoxy-o-demethyltsilanine], the phenotypically active was 0 (inactive).

As to `Fc1ccccc1C1=NCC(=S)N(CC(F)(F)F)c2ccc(Cl)cc21` [quazepam], the phenotypically active was 0 (inactive).

On to `COc1c2c(cc3c1OCO3)CC[N+](C)=C2` [Cotarnine chloride], for which the phenotypically active is 0 (inactive).

In the case of `N[C@H]1C[C@@H]1c1ccccc1` [tranylcypromine], the phenotypically active was 0 (inactive).

For the compound `O=c1ccc2ccc3occc3c2o1` [Angelicin], the phenotypically active is 0 (inactive).

On to `C[C@]12COC(=O)C[C@@H]1CC[C@@H]1[C@@H]2CC[C@@]2(C)[C@H]1CC[C@]2(C)O` [oxandrolone], for which the phenotypically active is 0 (inactive).

For `CC(C)C[C@H](CN)CC(=O)O` [pregabalin], the phenotypically active is 0 (inactive).

Turning to `NC(=S)N/N=C/c1coc2ccccc2c1=O`, the phenotypically active was 0 (inactive).

Take `O[C@H]1[C@H](O)[C@@H](O)CN2CC[C@H](O)[C@H]12` [Castanospermine]: the phenotypically active was 0 (inactive).

With `Cc1ccc(-c2nc3ccc(C)cn3c2CC(=O)N(C)C)cc1` [zolpidem], the phenotypically active was 0 (inactive).

Turning to `CN1C(CC(O)c2ccccc2)CCCC1CC(O)c1ccccc1` (stereo not drawn) [Lobelanidine hydrochloride], the phenotypically active is 0 (inactive).

`CNC(=O)Oc1ccc2c(c1)[C@]1(C)CCN(C)O[C@@H]1N2C` [Geneserine]: the phenotypically active is 0 (inactive).

Take `COc1ccc(C(=O)OC2C[C@H]3CC[C@H](C2)N3C)cc1OC` (stereo partly drawn) [Convolamine hydrochloride]: the phenotypically active was 0 (inactive).

With `CC(C)[N+](C)(CCC(C(N)=O)(c1ccccc1)c1ccccc1)C(C)C` [isopropamide-iodide], the phenotypically active is 0 (inactive).

As to `CC(C)N(CCC(C(N)=O)(c1ccccc1)c1ccccn1)C(C)C` (stereo not drawn) [disopyramide], the phenotypically active is 0 (inactive).

Turning to `O=C1C[C@@H]2OCC=C3C[N+]4([O-])CC[C@]56c7ccccc7N1[C@H]5[C@H]2[C@H]3C[C@@H]64` (stereo partly drawn) [Genostrychnine base], the phenotypically active was 0 (inactive).

Regarding `C[C@@H]1CN([C@H]2CC[C@](C#N)(c3ccc(F)cc3)CC2)CC[C@]1(C(=O)O)c1ccccc1` [levocabastine], the phenotypically active was 0 (inactive).

Turning to `Cc1ccc(C[N+](C)(C)C)o1` [5-Methylfurmethiodide], the phenotypically active was 0 (inactive).

As to `COc1cc2c3cc1Oc1cc(ccc1O)C[C@@H]1c4c(cc(OC)c(O)c4Oc4cccc(c4)C[C@@H]3N(C)CC2)CC[N+]1(C)C` [Tubocurarine chloride pentahydrate (+)], the phenotypically active is 0 (inactive).

For `CCCC(C)C1(CC)C(=O)N=C(S)NC1=O` (stereo not drawn) [thiopental], the phenotypically active is 0 (inactive).

For `C=C1[C@H]2C[C@@]3([C@@H]1O)[C@@H](C[C@@H]2O)[C@]12[C@@H]4C[C@H]3[C@H]1N(CC)C[C@]4(C)CC[C@@H]2O` [Napelline], the phenotypically active is 0 (inactive).

Take `CO[C@H](C)[C@](O)(C(=O)OCC1=CCN2CC[C@H](O)[C@@H]12)C(C)C` [Heliotrine]: the phenotypically active was 0 (inactive).

For the compound `C/C=C1\C[C@@H](C)[C@](O)(CO)C(=O)OCC2=CCN3CC[C@@H](OC1=O)[C@@H]23` [Retrorsine], the phenotypically active is 0 (inactive).

Regarding `CN(C)NC(=O)CCC(=O)O` [Daminozide], the phenotypically active is 0 (inactive).

With `CN1[C@@H]2CC(=O)C[C@H]1[C@H](O)C2` [6-Hydroxytropinone], the phenotypically active is 0 (inactive).

Consider `COc1ccc2c3c1O[C@H]1C(=O)CC[C@H]4[C@@H](C2)N(C)CC[C@]314` [hydrocodone], for which the phenotypically active was 0 (inactive).

Take `CCN(C(C)=O)c1cccc(-c2ccnc3c(C#N)cnn23)c1` [zaleplon]: the phenotypically active is 0 (inactive).

In the case of `C[N+]1([O-])[C@@H]2C[C@@H](OC(=O)[C@H](CO)c3ccccc3)C[C@H]1[C@@H]1O[C@@H]12` (stereo partly drawn) [Genoscopolamine HBr], the phenotypically active was 0 (inactive).

With `NCC1(CC(=O)O)CCCCC1` [gabapentin], the phenotypically active was 0 (inactive).

For `CN1CCc2cc3c(cc2[C@H]1[C@@H]1OC(=O)c2c1ccc1c2OCO1)OCO3` [bicuculine], the phenotypically active is 0 (inactive).

For `c1cncc(C2CC3CCN2CC3)c1` (stereo not drawn) [RJR 2429 dihydrochloride], the phenotypically active was 0 (inactive).

For the compound `CC1=CC(=O)C2=C(C)C[C@H](O)[C@@H]3[C@H](OC(=O)[C@H]3C)[C@@H]12` [Austricine hydrate], the phenotypically active was 0 (inactive).

`C=C(C)[C@H]1CN[C@H](C(=O)O)[C@H]1CC(=O)O` [Kainic acid]: the phenotypically active was 0 (inactive).

As for `C[C@H]1CCC2(NC1)O[C@H]1C[C@H]3[C@@H]4CC[C@H]5C[C@@H](O[C@@H]6O[C@H](CO)[C@H](O[C@@H]7O[C@H](CO)[C@@H](O)[C@H](O[C@@H]8OC[C@@H](O)[C@H](O)[C@H]8O)[C@H]7O[C@@H]7O[C@H](CO)[C@@H](O)[C@H](O)[C@H]7O)[C@H](O)[C@H]6O)CC[C@]5(C)[C@H]4CC[C@]3(C)[C@H]1[C@@H]2C` (stereo partly drawn) [Tomatine], the phenotypically active was 0 (inactive).

`CN1[C@@H]2C[C@@H](OC(=O)[C@H](CO)c3ccccc3)C[C@H]1[C@@H]1O[C@@H]12` [Scopolamine hydrobromide]: the phenotypically active was 0 (inactive).
